Among the data in PubChem BioAssay AID1259336 (Sattelle Laboratory, UCL Respiratory, Division of Medicine, …, 2017) are log2 fold change growth values, retold here.

Activity calls are given as the source filed them. No stated cut-off is given here; in the data, active means log2 fold change growth below about -1.8; inactive means the rest.

The nature of the assay: C. elegans growth inhibition, whole organism, log2 fold change (AID 1259336).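 Further: growth scored by imaging after five days at 20 °C.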 Conditions: anthelmintic screen, stronger effect = lower value.
With `CC(C)(C)c1cc(C(=O)Nc2cccnc2)cc(C(=O)Nc2cccnc2)c1`, the log2 fold change growth is 0.00293 (inactive).

In the case of `CCc1nc2ccc(Cl)cn2c1C(=O)NCc1ccc(N2CCC(c3ccc(OC(F)(F)F)cc3)CC2)cc1`, the log2 fold change growth was -0.0431 (inactive).

For the compound `COc1ccc([C@@H]2CC(c3cccs3)=NN2C(=O)c2ccco2)cc1OC`, the log2 fold change growth is -0.296 (inactive).

As to `CC1(C)Cc2c(c(N3CCOCC3)nc3snc(Br)c23)CO1`, the log2 fold change growth is 0.562 (inactive).

`COc1ccc(-c2nn(C(C)C)c3ncnc(N)c23)cc1OC`: the log2 fold change growth is 0.278 (inactive).

For `CC1CC1C(=O)NC1CCN(CC2(c3ccccc3)CCCCC2)CC1` (stereo not drawn), the log2 fold change growth was 0.347 (inactive).

Consider `c1csc(-c2cnc3sc(NCC4CCOCC4)nn23)c1`, for which the log2 fold change growth is -0.257 (inactive).

As for `CS(=O)(=O)Cc1nc2ccccc2oc1=O`, the log2 fold change growth was -0.133 (inactive).

Consider `Cc1cc(C)c2cc(C(=O)NC3CCCCCCC3)[nH]c2c1`, for which the log2 fold change growth is -0.0221 (inactive).

As to `O=C1N(Cc2cc3ccccc3s2)C[C@H]2CN(Cc3ccccc3)CCN12`, the log2 fold change growth is -0.864 (inactive).

As to `c1ccc(-c2[nH]c3ccccc3c2[C@@H](c2ccccn2)N2CCCC2)cc1`, the log2 fold change growth was -0.0251 (inactive).

`CNc1nnc(Sc2cnn(-c3ccccc3)c(=O)c2Cl)s1`: the log2 fold change growth was -0.948 (inactive).

In the case of `Cc1nnc(NC(=O)c2cn(-c3ccccc3)nc2-c2ccccc2C)o1`, the log2 fold change growth is -0.302 (inactive).

Regarding `Cc1cc(C)n2nc(C(=O)Nc3cc(C(F)(F)F)ccc3N3CCOCC3)nc2n1`, the log2 fold change growth was 0.174 (inactive).

Consider `NCC(=O)N1CCn2c(nc(-c3ccccc3)c2Nc2ccc3c(c2)OCO3)C1`, for which the log2 fold change growth is 0.0553 (inactive).

As for `NC(=O)c1cc(Br)ccc1OCCOc1ccccc1`, the log2 fold change growth was 0.186 (inactive).

In the case of `O=C(NCc1nnc2n1CCCCC2)c1ccc(-c2ccc(F)cc2)o1`, the log2 fold change growth is 0.174 (inactive).

As for `N#Cc1nc(-c2ccccc2F)oc1NCCc1ccccc1`, the log2 fold change growth is -0.468 (inactive).

On to `COc1ccc(S(=O)(=O)Nc2ccc(CN3CCN(C(=O)c4cccc(C#N)c4)CC3)cc2)cc1`, for which the log2 fold change growth was 0.00585 (inactive).

`COc1ccc(OC)c(NCc2ccc3nc(N)nc(N)c3c2Cl)c1`: the log2 fold change growth is 0.162 (inactive).

Turning to `Cc1noc(C)c1C(=O)N1CCC[C@H](c2[nH]c3c(C)cccc3c2-c2ccncc2)C1`, the log2 fold change growth was -0.149 (inactive).

For the compound `O=C(C1CCN(c2nnnn2-c2ccccc2)CC1)N1CCc2ccccc2C1`, the log2 fold change growth was -0.288 (inactive).

On to `CC(C)(C)OC(=O)N1CCN(c2nccc(-c3ccc(-c4ccc(Cl)cc4)s3)n2)CC1`, for which the log2 fold change growth is 0.151 (inactive).

As for `Cc1nn(C(=O)Nc2cccc(C(F)(F)F)c2)c(C)c1Sc1ncccn1`, the log2 fold change growth was -0.494 (inactive).

As to `Cc1[nH]c2cc(F)cc(F)c2c(=O)c1-c1ccc(Oc2ccc(OC(F)(F)F)cc2)cc1`, the log2 fold change growth is -0.247 (inactive).

Regarding `C[C@@H]1[C@H](O)[C@@H](C)C=CC=CC=CC=CC=CC=CC=C[C@H](O[C@@H]2O[C@H](C)[C@@H](O)[C@H](N)[C@@H]2O)C[C@@H]2O[C@](O)(C[C@@H](O)C[C@@H](O)[C@H](O)CC[C@H](O)C[C@@H](O)CC(=O)O[C@H]1C)C[C@H](O)[C@H]2C(=O)O`, the log2 fold change growth was 0.0153 (inactive).

Regarding `COc1cc(-c2cc(-c3ccc(S(C)(=O)=O)cc3)cnc2N)ccc1O`, the log2 fold change growth is -0.318 (inactive).

Turning to `CCc1cc(=O)n(C)c(S[C@@H](C)C(=O)Nc2ccc(F)cc2)n1`, the log2 fold change growth is -0.417 (inactive).

`COc1ccc(-c2cnc3ccc(NCc4ccc(S(N)(=O)=O)cc4)nn23)cn1`: the log2 fold change growth was 0.21 (inactive).

Turning to `Nc1nccc2ccc(-c3ccc4nccn4c3)cc12`, the log2 fold change growth is 0.14 (inactive).

In the case of `O=C(Nc1cccnc1)c1c(O)c2cccc3c2n(c1=O)CC3`, the log2 fold change growth is -4.81 (active).

As for `O=C(Nc1nnc(-c2ccc(Cl)s2)o1)c1ccc(Cl)s1`, the log2 fold change growth was 0.518 (inactive).

As for `COc1ccc(Nc2ccccc2NC(=O)c2ccc(=O)[nH]c2)cc1`, the log2 fold change growth was -0.31 (inactive).

Take `Cc1ccc2[nH]c([C@H]3CCCNC3)c(-c3ccncc3)c2c1`: the log2 fold change growth is 0.649 (inactive).

Turning to `FC(F)(F)c1cc(NCCc2ccccc2)nc(-c2ccccn2)n1`, the log2 fold change growth was -0.968 (inactive).

As to `CCOc1ccc2cc(-c3nn(CC4CCN(C)CC4)c4ncnc(N)c34)ccc2c1`, the log2 fold change growth is 0.151 (inactive).

Turning to `OCc1ccc(-c2cncc(Nc3cccc(Cl)c3)c2)cc1`, the log2 fold change growth was -0.873 (inactive).

Turning to `Cc1nc2ccccn2c1C(=O)NCc1ccc(Cl)cc1`, the log2 fold change growth is 0.244 (inactive).
